Data taken from PubChem BioAssay (Tox21).
Results filed as inconclusive are left out. The source made the active and inactive calls. Unless noted, the call rests on the fitted dose curve; in most records, active means well fitted curve in the direction sought with a large enough effect in the repeat runs; inconclusive means weak or mixed curves; inactive means no such curve, though single readings can be large; an effect the other way counts as inactive or inconclusive.

Key:
[1] = qHTS assay to identify small molecule antagonists of the estrogen related receptor (ERR) signaling pathway from Tox21 library - cell viability counter screen (AID 1224834); further: nearly all actives have a fitted effect of over 30% in size; further: potency means the concentration at half of the fitted maximal effect
Method in brief: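 Fluorescence from CellTiter-Fluor gives the viability read-out, taken 30 min after reagent addition. Before that, ERR cells seeded 6 h earlier were incubated with compounds for 17.5 h at 37 C.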

[2] = molecular target: Luciferin 4-monooxygenase (Photinus pyralis) (UniProt P08659); assay: qHTS assay to identify small molecule inhibitors of firefly luciferase (AID 1224835); further: nearly all actives have a fitted effect of over 25% in size; further: potency means the concentration at half of the fitted maximal effect
Method in brief: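 Inhibition of purified Photinus luciferase is measured by luminescence. Substrate levels (D-luciferin, ATP) sit at their KM values. Each compound is tested in a concentration series.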

[3] = qHTS assay to identify small molecule agonists of the constitutive androstane receptor (CAR) signaling pathway - cell viability counter screen (AID 1224836); further: nearly all actives have a fitted effect of over 45% in size; further: potency means the concentration at half of the fitted maximal effect
Method in brief: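 Viability read-out: CellTiter-Fluor fluorescence after 23 h compound exposure at 37 C/5% CO2 in double-stable HepG2-CYP2B6-hCAR cells, with PK11195 present at 0.75 uM final; compounds tested in 15-point titration.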

[4] = qHTS assay to identify small molecule antagonists of the constitutive androstane receptor (CAR) signaling pathway - cell viability counter screen (AID 1224837); further: nearly all actives have a fitted effect of over 45% in size; further: potency means the concentration at half of the fitted maximal effect
Method in brief: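 HepG2-CYP2B6-hCAR cells, 2500/well, 4 hr pre-incubation; compound titration, 15 conc.; CITCO 50 nM final; 23 hr, 37 C/5% CO2; CellTiter-Fluor, fluorescence intensity.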

[5] = molecular target: Nuclear receptor subfamily 1 group I member 3 (Homo sapiens) (UniProt Q14994); assay: qHTS assay to identify small molecule antagonists of the constitutive androstane receptor (CAR) signaling pathway (AID 1224838);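 further: HepG2 cells stably expressing hCAR with CYP2B6 luciferase reporter stimulated by CITCO; nearly all actives have a fitted effect of over 40% in size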; further: potency means the concentration at half of the fitted maximal effect
Method in brief: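 HepG2-CYP2B6-hCAR cells; 4 h pre-incubation; cpd (15 conc) + CITCO 50 nM final; 24 h, 37 C/5% CO2; ONE-Glo, luminescence.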

[6] = qHTS assay to identify small molecule antagonists of the estrogen related receptor signaling pathway with the pleiotropic PPARgamma coactivator (PGC) from Tox21 10K library - cell viability counter screen (AID 1224840; active means well fitted cell-killing curve with a large enough effect in the repeat runs, not every such curve was filed as active; further: nearly all actives have a fitted effect of over 40% in size; further: potency means the concentration at half of the fitted maximal effect)
Method in brief: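 PGC/ERR cells, 2,000/well; 6 h pre-incubation 37 C/5% CO2; cpd in DMSO via pin tool; 17.5 h 37 C; CellTiter-Fluor, 30 min; fluorescence.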

[7] = molecular target: Thyrotropin receptor (Homo sapiens) (UniProt P16473); assay: qHTS assay to identify small molecule agonists of the thyroid stimulating hormone receptor (TSHR) signaling pathway (AID 1224843; calls by dose curve; further: nearly all actives have a fitted effect of over 45% in size)
Method in brief: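 HEK293 cells stably bearing the thyrotropin receptor were plated at 800 cells/well and challenged with compound (30 min, RT). Accumulated cAMP was quantified via cAMP-d2 competing for cryptate-tagged antibody.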

[8] = qHTS assay to identify small molecule agonists of the hypoxia (HIF-1) signaling pathway - cell viability counter screen (AID 1224844; calls by dose curve; further: nearly all actives have a fitted effect of over 50% in size)
Method in brief: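 ME-180 HRE-bla cells, 2,000/well, 0.5% dialyzed FBS; 5 hr settle, 17 hr compound at 37C/5% CO2; CCF4-AM reporter read first, then CellTiter-Glo luminescence after 30 min RT.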

[9] = qHTS assay to identify small molecule agonists of H2AX (AID 1224845; active means well fitted activation curve with a large enough effect in the signal ratio in the repeat runs, not every such curve was filed as active; the % refers to the signal ratio)
Method in brief: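 Phospho-H2AX Ser139 measured by HTRF (ex 320 nm; em 665 and 620 nm) after 24 hr antibody incubation. Compounds, 15 concentrations, 0.76% DMSO, were applied to CHO-K1 cells for 3hr at 37C before lysis.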

[10] = qHTS assay to identify small molecule agonists of the hypoxia (HIF-1) signaling pathway (AID 1224846; active means well fitted activation curve with a large enough effect in the signal ratio in the repeat runs, not every such curve was filed as active; the % refers to the signal ratio)
Method in brief: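 Cell line: CellSensor HRE-bla ME-180; 2,000 cells/well; 0.5% dialyzed FBS; 5 h preincubation; DMSO compound pin transfer; 17 h, 37C, 5% CO2; CCF4-AM added; bla FRET signal scored for activation.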

[11] = qHTS assay to identify small molecule agonists of H2AX - cell viability counter screen (AID 1224847; calls by dose curve;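 further: wild-type CHO-K1 cells; top concentration of the series differs between compounds; nearly all actives have a fitted effect of over 30% in size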)
Method in brief: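 CHO-K1 wt, 1000 cells/well, o/n 37C; cpds 15 conc, 3 h 37C, 0.76% DMSO; CellTiter-Glo, 30 min RT, luminescence.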

[12] = qHTS RealTime-Glo MT Cell Viability Assay in HepG2 cells - 24 hour (AID 1224867); further: nearly all actives have a fitted effect of over 50% in size; further: potency means the concentration at half of the fitted maximal effect
Method in brief: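 HepG2 cells were seeded at 600 cells/well together with NanoLuc luciferase and a cell-permeant prosubstrate, preincubated 5 h at 37 C/5% CO2, then pin-dosed with compounds in DMSO. Nonlytic luminescence from viable cells was read at each time point.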

[13] = qHTS RealTime-Glo MT Cell Viability Assay in HEK293 cells - 32 hour (AID 1224868); further: nearly all actives have a fitted effect of over 50% in size; further: potency means the concentration at half of the fitted maximal effect; on activity change, negative = cytotoxic: top concentration of the series differs between compounds
Method in brief: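 HEK293 cells were seeded at 600 cells/well together with NanoLuc luciferase and cell-permeant prosubstrate, preincubated 5 h at 37 C/5% CO2, then given compound in DMSO by pintool. Luminescence from viable-cell prosubstrate reduction was read repeatedly over 40 h.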

[14] = A CellTox Green Cytotoxicity Assay to monitor cytotoxicity in HEK293 cells - 0 hour (AID 1224869); further: nearly all actives have a fitted effect of over 50% in size
Method in brief: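 Nonlytic real-time cytotoxicity: HEK293 + CellTox Green reagent plated, 5 h preincubation, pintool compound addition (23 nL in DMSO), 37 C for 40 h, fluorescence measured at successive time points.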

[15] = molecular target: Nuclear receptor subfamily 1 group I member 3 (Homo sapiens) (UniProt Q14994); assay: qHTS assay to identify small molecule agonists of the constitutive androstane receptor (CAR) signaling pathway (AID 1224839);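 further: HepG2 cells stably carrying human CAR and a CYP2B6 luciferase reporter; nearly all actives have a fitted effect of over 15% in size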
Method in brief: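 Luminescence read-out (ONE-Glo, 30 min, room temperature) from double-stable HepG2-CYP2B6-hCAR cells exposed 24 h to 15-point compound series in presence of 0.75 uM PK11195 final.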

[16] = qHTS assay to identify small molecule antagonists of the estrogen related receptor signaling pathway with the pleiotropic PPARgamma coactivator (PGC) from Tox21 10K library (AID 1224841; call rule not given here)
Method in brief: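 PGC/ERR cell line, 2,000 cells/well; 6 h pre-incubation 37 C/5% CO2; compounds (DMSO) pinned in; 18 h, 37 C; One-Glo, 30 min RT; luminescence.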

[17] = qHTS assay to identify small molecule agonists of the estrogen related receptor signaling pathway with the pleiotropic PPARgamma coactivator (PGC) from Tox21 10K library (AID 1224842); further: nearly all actives have a fitted effect of over 15% in size; further: potency means the concentration at half of the fitted maximal effect
Method in brief: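 Luminescence from One-Glo (30 min, room temperature) measured after PGC/ERR cells had 18 h at 37 C with pinned compound (23 nL in DMSO). Cells had been seeded at 2,000 per well and pre-incubated 6 h.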

[18] = qHTS assay to identify small molecule antagonists of the estrogen related receptor (ERR) signaling pathway from Tox21 library (AID 1224848); further: nearly all actives have a fitted effect of over 50% in size
Method in brief: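 Reading was by luminescence 30 min after ONE-Glo addition. Before that, ERR cells at 2,000 per well had rested 6 h at 37 C/5% CO2 and then received pin-tooled compounds in DMSO for 18 h at 37 C.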

[19] = qHTS assay to identify small molecule agonists of the estrogen related receptor (ERR) signaling pathway from Tox21 library (AID 1224849; calls by dose curve; further: nearly all actives have a fitted effect of over 15% in size); conditions: ERR reporter cell line, ONE-Glo luciferase, 18 h; at 92.4 µM (top of the series) unless noted
Method in brief: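 ERR cells, 6 h pre-incubation 37 C/5% CO2; cpd in DMSO pinned; 18 h 37 C; ONE-Glo added, 30 min RT; luminescence read. Agonist mode, qHTS.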
On the % scale 0 is the no-effect control and ±100 the full control effect.

Chain of Nuclear receptor subfamily 1 group I member 3 (Homo sapiens) (Q14994 whole entry, looked up): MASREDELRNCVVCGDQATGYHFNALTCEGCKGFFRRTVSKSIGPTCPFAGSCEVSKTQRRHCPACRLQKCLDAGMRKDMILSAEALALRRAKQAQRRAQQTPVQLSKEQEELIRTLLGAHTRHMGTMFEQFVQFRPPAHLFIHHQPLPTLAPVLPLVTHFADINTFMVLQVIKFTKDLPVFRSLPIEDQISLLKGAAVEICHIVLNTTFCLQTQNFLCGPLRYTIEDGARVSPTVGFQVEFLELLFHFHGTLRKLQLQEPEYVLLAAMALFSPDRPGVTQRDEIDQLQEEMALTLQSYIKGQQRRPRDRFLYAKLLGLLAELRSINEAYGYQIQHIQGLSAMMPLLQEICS
Chain of Thyrotropin receptor (Homo sapiens) (P16473 whole entry, looked up): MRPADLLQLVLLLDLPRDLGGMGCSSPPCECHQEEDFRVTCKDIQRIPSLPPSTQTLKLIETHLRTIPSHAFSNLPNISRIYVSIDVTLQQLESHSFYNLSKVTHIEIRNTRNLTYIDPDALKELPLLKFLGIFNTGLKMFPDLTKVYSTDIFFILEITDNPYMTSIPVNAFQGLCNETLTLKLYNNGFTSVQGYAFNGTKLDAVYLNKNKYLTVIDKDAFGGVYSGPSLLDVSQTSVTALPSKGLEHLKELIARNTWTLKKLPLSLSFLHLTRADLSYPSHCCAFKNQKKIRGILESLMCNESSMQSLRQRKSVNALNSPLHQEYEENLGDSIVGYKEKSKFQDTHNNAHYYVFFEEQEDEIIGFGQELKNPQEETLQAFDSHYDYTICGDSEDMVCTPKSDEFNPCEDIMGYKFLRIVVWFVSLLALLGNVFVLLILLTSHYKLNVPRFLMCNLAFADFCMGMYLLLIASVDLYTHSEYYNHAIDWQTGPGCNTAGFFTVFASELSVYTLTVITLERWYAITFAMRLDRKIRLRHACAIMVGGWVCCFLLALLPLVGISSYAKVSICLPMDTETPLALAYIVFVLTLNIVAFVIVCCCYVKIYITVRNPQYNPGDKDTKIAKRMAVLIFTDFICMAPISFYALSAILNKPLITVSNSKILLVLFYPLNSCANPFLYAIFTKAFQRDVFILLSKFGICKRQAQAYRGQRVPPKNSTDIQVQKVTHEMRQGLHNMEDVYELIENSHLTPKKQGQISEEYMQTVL
Chain of Luciferin 4-monooxygenase (Photinus pyralis) (P08659 whole entry, looked up): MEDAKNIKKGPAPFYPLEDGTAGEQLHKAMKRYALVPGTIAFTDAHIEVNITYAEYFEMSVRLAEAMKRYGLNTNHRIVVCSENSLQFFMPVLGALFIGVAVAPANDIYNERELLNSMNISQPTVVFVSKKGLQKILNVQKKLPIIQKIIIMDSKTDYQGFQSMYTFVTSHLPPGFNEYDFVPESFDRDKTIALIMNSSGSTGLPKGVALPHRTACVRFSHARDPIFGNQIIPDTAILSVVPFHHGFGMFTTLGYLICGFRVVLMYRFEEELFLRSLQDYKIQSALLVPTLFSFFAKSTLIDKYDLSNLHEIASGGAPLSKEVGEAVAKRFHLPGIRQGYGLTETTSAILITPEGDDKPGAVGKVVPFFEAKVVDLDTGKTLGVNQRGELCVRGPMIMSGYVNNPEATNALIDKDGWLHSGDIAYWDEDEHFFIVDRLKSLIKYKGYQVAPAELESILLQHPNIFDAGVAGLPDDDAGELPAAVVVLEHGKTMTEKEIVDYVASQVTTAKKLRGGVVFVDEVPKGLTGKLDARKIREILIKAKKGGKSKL

CC(C)(C)C(O)/C=C/c1ccc2c(c1)OCO2 (stereo not drawn)
active: Potency [2] 24.5 µM
inactive: Potency [1] | Potency [3] | Potency [4] | Potency [5] | Potency [6] | Potency [7] | Potency [8] | Potency [9] | outcome [10] | Potency [11] | Potency [12] | Potency [13] | Potency [14]

CC1=CC[C@@]23C[C@@H]1C(C)(C)[C@@H]2CC[C@H]3C
inactive: Potency [1] | Potency [2] | Potency [3] | Potency [4] | Potency [15] | Potency [6] | Potency [7] | Potency [8] | Potency [9] | outcome [10] | Potency [11] | Potency [12] | Potency [13] | Potency [14]

Cc1ccc2nc(N)[nH]c(=O)c2c1Sc1ccncc1
inactive: Potency [1] | Potency [2] | Potency [3] | Potency [4] | Potency [5] | Potency [6] | Potency [16] | Potency [17] | Potency [8] | outcome [10] | Potency [11] | Potency [14]

CCC(=O)OCc1ccc(OC)cc1
inactive: Potency [1] | Potency [2] | Potency [3] | Potency [4] | Potency [5] | Potency [6] | Potency [7] | Potency [8] | Potency [9] | outcome [10] | Potency [11] | Potency [12] | Potency [13] | Potency [14]

c1ccc2sc(SSc3nc4ccccc4s3)nc2c1
active: Potency [2] 10.7 µM
inactive: viability change, negative = cytotoxic [1] 0.18% [at 19 µM] | viability change, negative = cytotoxic [3] 1.07% [at 19 µM] | activity change, negative = cytotoxicity [4] 11.8% [at 19 µM] | activity, negative = inhibition [5] 80.4% [at 19 µM] | viability change, negative = cytotoxic [6] 10.2% [at 19 µM] | activity change, negative = cytotoxicity [8] -3.54% [at 15.8 µM] | activation (H2AX phosphorylation) [9] 0.89% [at 31.6 µM] | activation [10] 0.936% [at 15.8 µM] | activity change, negative = cytotoxicity [11] 3.41% [at 31.6 µM] | activity change, negative = cytotoxicity [12] 4.65% [at 15.8 µM] | activity change, negative = cytotoxic [13] 12.7% [at 15.8 µM] | cytotoxicity [14] 4.7% [at 15.8 µM]

Cc1oc(=O)oc1COC(=O)[C@@H]1N2C(=O)[C@@H](NC(=O)[C@H](N)c3ccccc3)[C@H]2SC1(C)C
inactive: Potency [1] | Potency [2] | Potency [3] | Potency [4] | Potency [6] | Potency [16] | Potency [17] | Potency [7] | Potency [8] | Potency [9] | outcome [10] | Potency [11] | Potency [18] | Potency [12] | Potency [13] | Potency [14]

CO[C@@H]1[C@@H](OC)[C@H](C)[C@@](O)(CC(=O)O)O[C@H]1[C@H](C)[C@H]1O[C@@]2(CC[C@@](C)([C@H]3CC[C@@](C)([C@@H]4O[C@@H]([C@H]5O[C@](C)(O)[C@H](C)C[C@@H]5C)C[C@@H]4OC4C[C@H](OC)[C@@H](OC)[C@H](C)O4)O3)O2)C[C@H](O)[C@H]1C (stereo partly drawn)
inactive: Potency [2] | Potency [9] | Potency [14]
active: Potency [1] 0.944 µM | Potency [3] 5.31 µM | Potency [4] 4.73 µM | Potency [5] 9.44 µM | Potency [6] 0.75 µM | Potency [12] 5.35 µM | Potency [13] 3.01 µM

COc1ccc(C2C(=O)c3ccccc3C2=O)cc1
active: Potency [2] 3.09 µM | Potency [17] 10.6 µM
inactive: Potency [1] | Potency [3] | Potency [4] | Potency [5] | Potency [6] | Potency [16] | Potency [8] | Potency [9] | outcome [10] | Potency [11] | Potency [18] | activity change, positive = activation [19] 13.1% [at 42.5 µM] | Potency [12] | Potency [13] | Potency [14]

CC(C)OC(=O)c1ccccc1C(=O)OC(C)C
inactive: Potency [1] | Potency [2] | Potency [3] | Potency [4] | Potency [5] | Potency [6] | Potency [8] | Potency [9] | outcome [10] | Potency [11] | Potency [12] | Potency [13] | Potency [14]

CC[C@H]1OC(=O)[C@H](C)[C@@H](O[C@H]2C[C@@](C)(OC)[C@@H](O)[C@H](C)O2)[C@H](C)[C@@H](O[C@@H]2O[C@H](C)C[C@H](N(C)C)[C@H]2O)[C@](C)(O)C[C@@H](C)CN(C)[C@H](C)[C@@H](O)[C@]1(C)O
inactive: Potency [1] | Potency [2] | Potency [3] | Potency [4] | Potency [5] | Potency [15] | Potency [6] | Potency [8] | Potency [9] | outcome [10] | Potency [11] | Potency [12] | Potency [14]

C[C@@H]1[C@H](O)[C@@H](C)/C=C/C=C\C=C\C=C\C=C\C=C\C=C\[C@H](O[C@@H]2O[C@H](C)[C@@H](O)[C@H](N)[C@@H]2O)C[C@@H]2O[C@](O)(C[C@@H](O)C[C@@H](O)[C@H](O)CC[C@@H](O)C[C@@H](O)CC(=O)O[C@H]1C)C[C@H](O)[C@H]2C(=O)O (stereo in doubt)
active: Potency [1] 61.1 µM
inactive: Potency [2] | Potency [3] | Potency [4] | Potency [5] | Potency [6] | Potency [7] | Potency [11] | Potency [12] | Potency [13] | Potency [14]

CCc1ccc(C)cc1
inactive: Potency [1] | Potency [2] | Potency [3] | Potency [4] | Potency [5] | Potency [15] | Potency [6] | Potency [8] | Potency [9] | outcome [10] | Potency [11] | Potency [12] | Potency [13] | Potency [14]

C=C(C)C(=O)OCCC(F)(F)C(F)(F)C(F)(F)C(F)(F)C(F)(F)C(F)(F)F
inactive: Potency [1] | Potency [2] | Potency [3] | Potency [4] | Potency [5] | Potency [15] | Potency [6] | Potency [8] | Potency [9] | outcome [10] | Potency [11] | Potency [12] | Potency [13] | Potency [14]

COc1cc(OC)c2ccc(=O)oc2c1
inactive: Potency [1] | Potency [2] | Potency [3] | Potency [4] | Potency [5] | Potency [6] | Potency [7] | Potency [8] | outcome [10] | Potency [11] | Potency [12] | Potency [13] | Potency [14]
